The list shows a part of the results. A number with no mark means an inactive call.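 The calls were made as follows: active = activation above 30% in triplicate retests at 2 µM, then confirmed by visual review of the well images; inactive = the rest.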

Results on one compound are retold here after PubChem BioAssay AID1034 (Columbia University Molecular Screening Center, 2008).

The nature of the assay: enhancers of VCAM1 induction in HUVEC – imaging, triplicate retest, confirmation (AID 1034).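 Also: scaled per plate between unstimulated and TNFa-stimulated DMSO control wells.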 Particulars: HUVEC TNFa-stimulated VCAM-1 immunofluorescence imaging; at 2 µM; stronger effect = higher value.

In the case of `COC(=O)CN1C(=O)C2(C(C(=O)OC)=C(N)Oc3ccccc32)C2=C1CC(C)(C)CC2=O` (stereo unspecified), the activation is -16.1%.
